An excerpt weighted towards active compounds, which were near 7.3% of everything screened.
FLuc counter: inhibits or activates purified firefly luciferase, miR-21 counter-screen. AID 588342. actives 6.9% (n = 360,000). P08659. Potency, µM (doses to about 57.5 µM), actives largely listed as inhibitors. purified FLuc, Km substrates, luminescence inhibition; note: nearly all actives have a fitted effect of over 55% in size
Target sequence (P08659 whole entry, looked up): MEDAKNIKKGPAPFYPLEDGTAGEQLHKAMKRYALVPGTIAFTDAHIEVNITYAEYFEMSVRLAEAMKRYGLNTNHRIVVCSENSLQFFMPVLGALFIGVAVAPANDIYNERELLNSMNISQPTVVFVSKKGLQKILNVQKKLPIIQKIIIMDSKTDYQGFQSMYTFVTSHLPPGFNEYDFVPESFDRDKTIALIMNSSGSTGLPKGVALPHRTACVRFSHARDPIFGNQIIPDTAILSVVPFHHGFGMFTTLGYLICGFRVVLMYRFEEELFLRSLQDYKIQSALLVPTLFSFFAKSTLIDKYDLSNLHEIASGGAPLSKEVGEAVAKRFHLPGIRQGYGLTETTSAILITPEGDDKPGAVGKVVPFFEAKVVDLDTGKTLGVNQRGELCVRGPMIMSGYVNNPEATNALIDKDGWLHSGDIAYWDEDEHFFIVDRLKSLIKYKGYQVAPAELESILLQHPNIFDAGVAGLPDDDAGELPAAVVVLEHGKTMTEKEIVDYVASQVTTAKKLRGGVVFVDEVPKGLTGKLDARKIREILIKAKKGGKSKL
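Purified P. pyralis luciferase (10nM final) with 10uM D-luciferin and 10uM ATP (Km levels) in 50mM Tris acetate pH 7.5, 10mM Mg acetate, 0.01% Tween-20, 0.05% BSA; qHTS 6-point titration, ~60 µM downward; luminescence read.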
ELG1 genotox: induces genotoxicity in HEK293T cells with luciferase-tagged ELG1; HEK293T ELG1-luciferase reporter, luminescence, 16 h; AID 504466; Potency, µM (doses to about 46 µM), hits mostly activators; actives 1.3% (n = 330,000); note: nearly all actives have a fitted effect of over 60% in size
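Genotoxicity was scored as increased ELG1-luciferase reporter signal, measured by ONE-Glo luminescence (30 min, room temperature). Compound or vehicle exposure of the HEK293T reporter cells lasted 16 hr at 37°C.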
Rab9 promoter act: Rab9 promoter activation; Huh7 Rab9 promoter-luciferase reporter, luminescence, 24 h; Potency, µM (highest dose often 9.22 µM), most hits filed as activators; actives 2.8% (n = 320,000); note: nearly all actives have a fitted effect of over 60% in size
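Huh7 cells stably carrying a Rab9 promoter-luciferase reporter, 1500 cells per well in OP-MEM I with 10% FBS, treated with compound 24 hours at 37C. Luciferase activity read by luminescence after 10 minutes with Amplite reagent.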
uPA generation: inhibitors of cell surface uPA generation; cell surface uPA generation assay, qHTS; actives 0.31% (n = 330,000); Potency, µM (top dose mostly 38.3 µM), actives largely listed as inhibitors; AID 540303; active = well fitted inhibition curve with a large enough effect; inconclusive = small, poorly fitted or top-dose-only effect; inactive = no such curve, though single readings can be large or run the other way; tested in mouse RAW 264.7 cells; note: nearly all actives have a fitted effect of over 55% in size
SMN2 splice up: enhancers of SMN2 splice variant expression | actives 2.8% (n = 210,000) | HEK293 SMN2-luciferase splicing reporter, luminescence, 30-36 h | Potency, µM (doses to about 46.1 µM), usual class: activators; note: nearly all actives have a fitted effect of over 55% in size
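qHTS luciferase splicing reporter: luminescence rises when SMN2 exon 7 is included in transfected HEK293 cells. Compound exposure lasted 30-36 h at 37C, with 4.5 mM final sodium butyrate as control, followed by a ONE-Glo read.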
NPC1 promoter act: activates the NPC1 promoter. Huh7 NPC1 promoter luciferase reporter, 24 h. Potency, µM (top dose mostly 9.22 µM), hits mostly activators. actives 2.4% (n = 320,000). AID 485313; note: nearly all actives have a fitted effect of over 60% in size
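Readout is luciferase luminescence, reflecting NPC1 promoter activation in stably transfected Huh7 cells after 24 h compound exposure at 37 °C in reduced-serum medium with 10% FBS.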
Numbers stand for hits; [ ] = another dose, or the depositor's remark. Unless noted, calls come from the whole dose curve; as a rule, active = well fitted curve in the direction sought with a large enough effect; inconclusive = small, poorly fitted or top-dose-only effect, or another doubt; inactive = no such curve, though single readings can be large; an effect the other way counts as inactive or inconclusive.

O=C(N/N=C/c1ccc[nH]1)c1ccncc1 was read as FLuc counter inactive, ELG1 genotox inactive, Rab9 promoter act inactive, uPA generation inactive, SMN2 splice up inactive and NPC1 promoter act inactive.
For O=c1[nH]c2[nH]c(=S)[nH]c(=S)c2[nH]1 the results were SMN2 splice up inactive[9.22 µM].
Cn1cnnc1SCC(=O)Nc1ccc2nc(SCc3ccccc3)sc2c1 was read as FLuc counter 11µM, ELG1 genotox inconclusive, Rab9 promoter act inconclusive, uPA generation inactive, SMN2 splice up inactive and NPC1 promoter act 3.5µM.
For Oc1[nH]c2ccccc2c1N=Nc1cccc(Cl)c1 the results were FLuc counter 5.4µM, ELG1 genotox inconclusive, Rab9 promoter act inconclusive, uPA generation inactive and NPC1 promoter act inactive.
`O=S(=O)(c1ccccc1)c1nc(-c2cccs2)oc1SCc1ccccc1F` gave FLuc counter inactive and SMN2 splice up inactive.
Screening CN(C)S(=O)(=O)c1cccc(-n2sc3ccccc3c2=O)c1 returned FLuc counter 10.7µM, ELG1 genotox inactive, Rab9 promoter act inconclusive, uPA generation inactive, SMN2 splice up inactive and NPC1 promoter act inactive.
For Cc1ccnc(SCc2cn3c(C)cccc3n2)n1 the results were FLuc counter inconclusive, ELG1 genotox inactive, Rab9 promoter act inactive, uPA generation inactive, SMN2 splice up inactive and NPC1 promoter act inactive.
O=C(COc1ccccc1[N+](=O)[O-])Nc1ccc(-c2nc3ccccc3s2)cc1 was read as FLuc counter inactive.
Screening N/C(=N\OC(=O)c1cccc2ccccc12)c1ccccn1 returned FLuc counter 1.2µM, ELG1 genotox 10µM, Rab9 promoter act inconclusive, uPA generation inactive and NPC1 promoter act inconclusive.
For CC(/C=C1\SC(=S)N(CCC(=O)Nc2cccc(C(=O)O)c2)C1=O)=C\c1ccccc1 the results were FLuc counter 24µM, ELG1 genotox inactive, Rab9 promoter act inactive, uPA generation inactive and NPC1 promoter act inactive.
For Oc1ccc(/C=N/Nc2ncnc3nc[nH]c23)cc1 the results were FLuc counter inconclusive, ELG1 genotox inactive, Rab9 promoter act inactive, uPA generation inactive and NPC1 promoter act inactive.
`Cc1cc(C)n2nc(-c3ccsc3-n3c(C)ccc3C)cc2n1` gave FLuc counter inactive, ELG1 genotox inactive, Rab9 promoter act inactive, uPA generation inactive, SMN2 splice up inactive and NPC1 promoter act inactive.
Cc1ccc(/C(C#N)=C\c2ccc(N3CCOCC3)o2)cc1 was read as FLuc counter 24µM, ELG1 genotox 18µM, Rab9 promoter act 3.2µM, uPA generation inconclusive, SMN2 splice up 13µM and NPC1 promoter act 4µM.
O=C(Nc1ccccc1)C1Cc2ccccc2CN1C(=O)c1ccco1 (centres undefined) was read as FLuc counter 19µM, ELG1 genotox inactive, Rab9 promoter act inactive, uPA generation inactive, SMN2 splice up inactive and NPC1 promoter act inactive.
`Cc1ccc(Nc2c(-c3c[nH]c4ccccc34)nc3cc(C)ccn23)cc1` gave FLuc counter inactive and SMN2 splice up 14.1µM.
Screening Cc1sc2ccccc2[n+]1CCC(=O)O returned SMN2 splice up inactive[9.22 µM].
Screening O=C(Nc1ccc(Cl)cc1)c1cc(S(=O)(=O)N2CCc3ccccc32)ccc1F returned FLuc counter inactive.
For COc1cccc(OCCOc2ccccc2[N+](=O)[O-])c1 the results were uPA generation inactive.
Cc1cccc2sc(NC(=O)CSc3cn[nH]n3)nc12 was read as FLuc counter inactive, ELG1 genotox inactive, Rab9 promoter act inactive, uPA generation inactive and NPC1 promoter act inactive.
Screening Cc1ccc(-c2noc(-c3ccccc3C(=O)N3CCCC3)n2)cc1 returned FLuc counter 23.9µM, ELG1 genotox inconclusive, Rab9 promoter act inactive, uPA generation inactive, SMN2 splice up inactive and NPC1 promoter act inactive.
Screening O=C(O)CSc1n[nH]c(=O)[nH]c1=O returned SMN2 splice up inactive[9.22 µM].
Screening O=C(Nc1nc2ccc(Cl)cc2s1)C1CCCO1 (centres undefined) returned FLuc counter 6.7µM, ELG1 genotox 4.6µM, Rab9 promoter act 3.5µM, uPA generation inactive, SMN2 splice up 22µM and NPC1 promoter act 1µM.
Screening CCc1cc2c(=O)c(-c3nc(C)cs3)coc2cc1O returned FLuc counter 1.9µM, ELG1 genotox inconclusive, Rab9 promoter act inconclusive, uPA generation inactive and NPC1 promoter act inactive.
`Cc1sc2ncnc(N3CCC(C(=O)Nc4nc(-c5cccs5)cs4)CC3)c2c1C` gave FLuc counter 11µM, ELG1 genotox inactive, Rab9 promoter act inactive, uPA generation inactive and NPC1 promoter act inactive.
For CC1(C)CC(=O)C(N=Nc2cccnc2)=C(O)C1 the results were FLuc counter inactive, ELG1 genotox inactive, Rab9 promoter act inactive, uPA generation inactive and NPC1 promoter act inactive.
Screening O=C(Nc1ccc2ncccc2c1)c1cccc(Br)c1 returned FLuc counter 11µM, ELG1 genotox inconclusive, Rab9 promoter act 2.5µM, uPA generation inactive and NPC1 promoter act inconclusive.
`O=C(Nc1ccccc1)c1ccc(-c2ccccc2)s1` gave FLuc counter 1.7µM, ELG1 genotox 5.2µM, Rab9 promoter act inconclusive, uPA generation inactive, SMN2 splice up inactive and NPC1 promoter act inconclusive.
For COc1cccc(Nc2ccc(-n3ccnc3)nn2)c1 the results were FLuc counter inconclusive, ELG1 genotox inactive, Rab9 promoter act inactive, uPA generation inactive and NPC1 promoter act inactive.
Screening Cc1ccc(-c2noc(C3CCCN(C(=O)c4ccccc4)C3)n2)o1 (centres undefined) returned FLuc counter 19µM, ELG1 genotox 9.2µM, Rab9 promoter act inconclusive, SMN2 splice up inconclusive and NPC1 promoter act inconclusive.
For Cc1ccsc1C1NC(=O)c2c(sc3c2CCCC3)N1 (centres undefined) the results were FLuc counter 16.9µM, ELG1 genotox inconclusive, Rab9 promoter act inconclusive, uPA generation inactive, SMN2 splice up 15.8µM and NPC1 promoter act inconclusive.
`O=[N+]([O-])c1ccc(NCCO)c(OCCO)c1` gave SMN2 splice up inactive.
Screening CCc1nc(CNC(=O)C2CCC(=O)N(Cc3cccc(OC)c3)C2)no1 (centres undefined) returned FLuc counter inactive, ELG1 genotox inactive, Rab9 promoter act inactive, uPA generation inactive and NPC1 promoter act inactive.

Source: PubChem
